The list is not random: actives were taken first. Their share in the collection is about 31%.
CYP2C19 act: activators of human cytochrome P450 2C19; P33261; activation factor at 5 µM; 96,000 tested, under 10 active; recombinant CYP2C19, luciferin-H EGE luminescence; hits give high values; 0 = fully inhibited enzyme, 1 = untreated enzyme; AID 1025;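 active = activation factor of at least 2 at 5 µM in the primary screen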
Target sequence (P33261 whole entry, looked up): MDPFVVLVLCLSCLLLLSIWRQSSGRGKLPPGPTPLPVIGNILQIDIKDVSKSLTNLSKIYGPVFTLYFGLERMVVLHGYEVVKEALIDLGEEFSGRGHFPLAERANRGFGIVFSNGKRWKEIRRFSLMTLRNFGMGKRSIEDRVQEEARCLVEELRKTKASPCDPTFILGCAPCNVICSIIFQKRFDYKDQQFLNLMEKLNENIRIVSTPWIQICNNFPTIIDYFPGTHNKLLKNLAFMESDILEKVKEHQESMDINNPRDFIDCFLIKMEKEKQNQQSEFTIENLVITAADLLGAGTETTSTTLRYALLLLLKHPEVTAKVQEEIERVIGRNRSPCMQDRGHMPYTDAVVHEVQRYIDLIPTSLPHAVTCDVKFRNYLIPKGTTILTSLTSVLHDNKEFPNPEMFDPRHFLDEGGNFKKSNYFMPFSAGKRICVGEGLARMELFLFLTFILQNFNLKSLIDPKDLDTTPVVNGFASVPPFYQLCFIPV
CYP2C19 inh: blocks human cytochrome P450 2C19. inhibition, % at 5 µM. P33261. CYP2C19 Supersomes, luciferin-H EGE luminescence, 30 min. 96,000 tested, 21% active;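 active = CYP2C19 inhibition above a set limit at 5 µM in the primary screen, cut at about 50% in these data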
CYP2C9 act: increases human cytochrome P450 2C9 activity | P11712 | recombinant CYP2C9, luciferin-H conversion, luminescence; hits give high values; factor 1 = untreated enzyme, 0 = blocked | activation factor at 5 µM | 96,000 tested, 1.4% active;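 active = activation factor of 2 or more for CYP2C9 at a 5 µM dose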
CYP2C9 inh: human CYP2C9 inhibition. P11712. CYP2C9 Supersomes, luciferin-H conversion, luminescence. inhibition, % at 5 µM. 96,000 tested, 20% active. AID 777;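 active = blocking of liver enzyme CYP2C9 beyond about 50% at 5 µM, limit read from the data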
PLAP activator: activates human placental alkaline phosphatase | P05187 | purified PLAP enzyme, luminescent substrate read-out; hits give high values | activation fold at 20 µM | 96,000 tested, 1.2% active; in the data active = activation fold above about 2
Numbers stand for hits.

`COc1ccc(N2CCN(C(=O)CCN3C(=O)c4ccccc4S3(=O)=O)CC2)cc1` gave CYP2C19 act inactive, CYP2C19 inh inactive, CYP2C9 act inactive, CYP2C9 inh inactive and PLAP activator inactive.
`O=C(Cn1nc(-c2ccc(Cl)cc2)c2ccccc2c1=O)Nc1cccnc1` gave CYP2C19 act inactive, CYP2C19 inh inactive, CYP2C9 act inactive, CYP2C9 inh 59 and PLAP activator inactive.
Screening O=C(NCC(c1cccnc1)N1CCN(c2ccccc2)CC1)C1CCCCC1 (stereo not drawn) returned CYP2C19 act inactive, CYP2C19 inh inactive, CYP2C9 act inactive, CYP2C9 inh inactive and PLAP activator inactive.
Screening COc1ccc(C)cc1NC(=O)CSc1nnc(-c2ccc(C)cc2)o1 returned CYP2C19 act inactive, CYP2C19 inh inactive, CYP2C9 act inactive, CYP2C9 inh inactive and PLAP activator inactive.
Screening COc1ccc(S(=O)(=O)N(C)CC(=O)NCCC2=CCCCC2)cc1 returned CYP2C19 act inactive, CYP2C19 inh inactive, CYP2C9 act 2.4, CYP2C9 inh inactive and PLAP activator inactive.
`CC(C)CNS(=O)(=O)c1ccc(CCC(=O)Nc2cc(Cl)ccc2Oc2ccccc2)cc1` gave CYP2C19 act inactive, CYP2C19 inh inactive, CYP2C9 act inactive, CYP2C9 inh 73 and PLAP activator inactive.
Screening c1ccc(CCNc2nc(-c3cccnc3)cs2)cc1 returned CYP2C19 act inactive, CYP2C19 inh 92.3, CYP2C9 act inactive, CYP2C9 inh 59.3 and PLAP activator inactive.
`Cn1c2c(c3ccccc31)CCSC2=O` gave CYP2C19 act inactive, CYP2C19 inh inactive, CYP2C9 act inactive, CYP2C9 inh inactive and PLAP activator inactive.
O=[N+]([O-])c1ccccc1NCCNc1ncc(C(F)(F)F)cc1Cl was read as CYP2C19 act inactive, CYP2C19 inh inactive, CYP2C9 act inactive, CYP2C9 inh inactive and PLAP activator inactive.
For Cc1cc(C(=O)CSc2nc3ccccc3n2C)c(C)n1C the results were CYP2C19 act inactive, CYP2C19 inh inactive, CYP2C9 act 3.4, CYP2C9 inh inactive and PLAP activator inactive.
Screening O=C(c1cccn2c(=O)c3cc(Cl)ccc3nc12)N1CCN(Cc2ccc3c(c2)OCO3)CC1 returned CYP2C19 act inactive, CYP2C19 inh 88, CYP2C9 act inactive, CYP2C9 inh 97 and PLAP activator inactive.
For CCN(CC(=O)NCc1ccc(F)cc1)Cc1nc2cc(Cl)ccc2c(=O)[nH]1 the results were CYP2C19 act inactive, CYP2C19 inh inactive, CYP2C9 act inactive, CYP2C9 inh 60.0 and PLAP activator 2.7.
For CCOC(=O)c1cnn(-c2ccc(C)cc2)c1N the results were CYP2C19 act inactive, CYP2C19 inh inactive, CYP2C9 act inactive, CYP2C9 inh inactive and PLAP activator inactive.
For COc1ccccc1-n1nnnc1SCC(=O)Nc1ccccn1 the results were CYP2C19 act inactive, CYP2C19 inh inactive, CYP2C9 act inactive, CYP2C9 inh inactive and PLAP activator inactive.
For N#Cc1cc2cc3c(cc2nc1N1CCOCC1)OCO3 the results were CYP2C19 act inactive, CYP2C19 inh 54.7, CYP2C9 act inactive, CYP2C9 inh inactive and PLAP activator inactive.
For CCOC(=O)c1cc2sc(C)cc2n1CC(=O)N1CCc2ccccc21 the results were CYP2C19 act inactive, CYP2C19 inh inactive, CYP2C9 act inactive, CYP2C9 inh inactive and PLAP activator inactive.
Screening Cc1c(C(=O)NCc2ccccn2)sc2nc(-c3ccc(F)cc3)cn12 returned CYP2C19 act inactive, CYP2C19 inh inactive, CYP2C9 act inactive, CYP2C9 inh 62.6 and PLAP activator inactive.
Screening Cc1nn2c(N)csc2nc1=O returned CYP2C19 act inactive, CYP2C19 inh inactive, CYP2C9 act inactive, CYP2C9 inh inactive and PLAP activator inactive.
`CCN(CC)S(=O)(=O)c1ccc(-c2nnc(SCC(=O)c3ccc(OC)cc3)o2)cc1` gave CYP2C19 act inactive, CYP2C19 inh inactive, CYP2C9 act inactive, CYP2C9 inh inactive and PLAP activator inactive.
CCn1c(C(=O)N2CCC(C(=O)NCc3cccs3)CC2)cc2sccc21 was read as CYP2C19 act inactive, CYP2C19 inh inactive, CYP2C9 act inactive, CYP2C9 inh inactive and PLAP activator inactive.

From PubChem BioAssay
